Drawing on PubChem BioAssay (EPA / NIEHS), this text covers AC50 and outcome for 40 molecules.

Activity calls are given as the source filed them. How the source made its calls: active means hit-call score of the fitted dose curve at least 0.9, where 1 is the maximum; inactive means score below 0.9.

Read-out in the assay: Pyruvate Dehydrogenase Kinase 4 (PDK4), PDK4 (gene 5166)
Nature of the assay: LTEA_HepaRG_PDK4: Life Technologies and Expression Analysis (LTEA) Assay for Pyruvate Dehydrogenase Kinase 4 (PDK4) using HepaRG (AID 2283525). To be noted: mRNA level, 48 h; actives raise or lower the signal. As for the experimental part:
LTEA_HepaRG is a cell based, multiplexed-readout assay that uses HepaRG, a human liver cell line, with measurements taken at 48 hours after chemical dosing on a 96-well plate.LTEA_HepaRG_PDK4 is one of 102 assay component(s) measured in the LTEA HepaRG cell culture assay. It is a marker of Diseases associated with PDK4 including Platelet Glycoprotein Iv Deficiency and Diabetes Mellitus, Noninsulin-Dependent.Data from the assay component LTEA_HepaRG_PDK4 was analyzed into 1 endpoint. This assay endpoint, LTEA_HepaRG_PDK4, was analyzed with bidirectional fitting relative to DMSO as the negative control and baseline of activity. Using a type of inducible reporter, measures of mRNA induction for gain or loss-of-signal activity can be used to understand regulation of transcription factor activity. To generalize the intended target to other relatable targets, this assay endpoint is annotated to the kinase intended target family, where the subfamily is serine/threonine kinase.
A total of 1060 chemcials from the ToxCast library were tested in eight-point concentration-response experiments. Cell culture and cytotoxicity assays were conducted at Thermo Fisher Scientific's Custom Services facility (Madison, WI). A single lot of human HepaRG cells (Thermo Fisher Scientific, Frederick, MD) was used for the cell culture experiments. 96-well format collagen type I coated plates of human HepaRG cells were prepared using established methods. Briefly, cryopreserved HepaRG cells were thawed, plated at a density of approximately 100,000 cells/well in HepaRG Thaw, Plate, and General Purpose media (HPRG770, Thermo Fisher Scientific), and incubated for 48 hours. 0.5% DMSO was selected as vehicle control to balance the requisite need of DMSO in HepaRG cultures to maintain differentiation (for example, baseline metabolism, proportions of hepatocytes vs. cholangiocytes), while enabling further hepatic receptor pathway activation (for example, PXR and CAR) in response to chemical exposure. 48 hours after plating, the culture medium was replaced with HepaRG Serum-Free Incudtion Media. Cells were exposed to each test chemical in duplicate and maintained in CO2 incubators for another 48 hours. Chemical plates were thawed to room temperature and 200x concentrations of treatment groups were prepared. 8-point conentration-reponse curves were made with the highest exposure at 100 uM, followed by half-log dilutions, all in 0.5% DMSO. Each test plate contained variouse controls, induction positive controls (1mM phenobarbital), cytotoxicity positive controls ([…] aflatoxin B1), vehicle controls (0.5% DMSO), and total lysis controls (0.5% DMSO). Cell morphology images were taken using an Essen IncuCyte FLR automated microscope, with six 96-well plates imaged in about 24 minutes. Images were captured and exported and JPEG files. Spent culture media was transfered to black-well plates for the LDH assay, and remaining media was sorted at -80 C for later use. Cells were treated with RLT buffer and frozen until shipped for gene expression analysis. Total RNA was isolated from the cell suspension in 75 uL of Buffer RLT (Qiagen, Germantown, MD 20874) by Quintiles/Expression Analysis (Durham, NC) using a custom isolation procedure. Total RNA from each plate well was transferred to a preamplification plate. Fluidigm's 96.96 Dynamic ArrayTM (Fluidigm, Amsterdam, the Netherlands) technology was used for gene expression analyses by quantitative reverse transcription polymerase chain reaction (qRT-PCR, performed by Quintiles/Expression Analysis, Durham, NC)89. Standard TaqManTM Assays (Applied Biosystems/ThermoFisher Scientific, Foster City, CA) were used to assess the expression of 93 genes selected based on their selectivity and sensitivity to important hepatic receptors known to be modulated by environmental chemicals; importance in human hepatocyte functionality; and hepatotoxicity. […]
One may read the AC50 as the concentration at which the activity in the assay is half-maximal. For the molecule `O=c1[nH]c2ccc(S(=O)CCN3CCC(Cc4ccc(F)cc4)CC3)cc2o1` (stereo not given), the AC50 was 14.7 µM (active).
Consider `CN(C)c1ccc(Cc2ccc(N(C)C)cc2)cc1`, for which the outcome was inactive.
Take `CCOC(=O)CC(CC(=O)OCC)(OC(C)=O)C(=O)OCC`: the molecule was called inactive.
On the same count and under the same terms, with `CCCCC(CC)COC(=O)CCCCCCCCC(=O)OCC(CC)CCCC` (stereo not given) the entry was “inactive”; with `COCCOCCOCCOC`, “inactive”.
For the molecule `CCCCC(CC)COC(=O)c1ccc(C(=O)OCC(CC)CCCC)cc1` (stereo not given), the call was inactive.
As for `C1N2CN3CN1CN(C2)C3`, the result was inactive.
As to `O=C(NS(=O)(=O)/C=C/c1ccccc1)c1ccc(F)cc1Cl`, the AC50 was 26.4 µM (active).
In the case of `CCOC(=O)COc1ccc2c(c1)CC(NCC(O)c1cccc(Cl)c1)CC2` (stereo not given), the molecule was called inactive.
On the same count and under the same terms, next, `O=C1OC(=O)C2C3C=CC(C3)C12` (stereo not given): “inactive”.
Same read-out and setting: next, `CCOCCOCCOCCO`: “inactive”.
Take `On1ccccc1=S`: the call was inactive.
As to `COC(=O)CC(=O)OC`, the call was inactive.
For `O=C(O)c1cccc(N(Cc2cccnc2)c2ccc(OC(F)F)c(OC(F)F)c2)c1`, the AC50 is 50 µM (active).
`CC(C)=CCC/C(C)=C\CO`: the result was inactive.
For the molecule `Nc1cccc(N)c1`, the molecule was called inactive.
`Cc1ccc(S(=O)(=O)O)cc1C`: the outcome was inactive.
Regarding `CCOC(=O)c1ccc(C2CCC(NC[C@H](O)COc3ccc(O)c(NS(C)(=O)=O)c3)CC2)cc1` (stereo not given in full), the molecule was called inactive.
Take `O=C1CCC(N2C(=O)c3ccccc3C2=O)C(=O)N1` (stereo not given): the call was inactive.
On to `CC(C)c1cccc(C(C)C)c1N1C(=O)c2ccc(O)cc2C1=O`, for which the call was inactive.
For `COCCOc1cc2cc(C(=O)NC3CCN(C(C)C)CC3)n(CC(=O)Nc3ccc(Cl)cn3)c2cn1`, the AC50 is 37.4 µM (active).
As for `Nc1ccc(Nc2ccccc2)cc1`, the outcome was inactive.
As to `CC/C(=C\C(=N/O)C(N)=O)C(C)[N+](=O)[O-]` (stereo not given), the molecule was classed as inactive.
Still for that read-out and setting: with `Cc1ccc(O)cc1` the entry was “inactive”.
For the molecule `Cc1[nH]cnc1C[C@H]1CCc2c(C)c3ccccc3n2C1=O`, the AC50 is 68.3 µM (active).
In the case of `Cn1c(=O)cc(Oc2ccc(F)cc2F)c2cnc(NCC(C)(C)O)nc21`, the result was inactive.
On the same count and under the same terms, with `CC[C@H]1OC(=O)[C@H](C)[C@@H](O[C@H]2C[C@@](C)(OC)[C@@H](O)[C@H](C)O2)[C@H](C)[C@@H](O[C@@H]2O[C@H](C)C[C@H](N(C)C)[C@H]2O)[C@](C)(O)C[C@@H](C)C(=O)[C@H](C)[C@@H](O)[C@]1(C)O` the entry was “inactive”.
As for `Nc1nc2ncc(CNc3ccc(C(=O)N[C@@H](CCC(=O)O)C(=O)O)cc3)nc2c(=O)[nH]1`, the molecule was called inactive.
In the case of `CCOc1cccc(-n2cc(C(=O)N3CCN(c4cc(C(=O)O)c5ccccc5c4)CC3)nc2-c2ccc(C)cc2)c1`, the AC50 was 89.3 µM (active).
With `C=CCCCCCCCCC(=O)O`, the result was inactive.
As for `CCN(C(=O)c1cc(C)cc(OC[C@H](C)Nc2ccncc2)c1)C(C)C`, the AC50 was 53.7 µM (active).
In the case of `CCC(C)(C)C(=O)O[C@H]1C[C@@H](C)C=C2C=C[C@H](C)[C@H](CC[C@@H]3C[C@@H](O)CC(=O)O3)[C@H]21`, the molecule was classed as inactive.
`Cc1ccc(N)cc1O`: the call was inactive.
Take `CC[C@H](C)C(=O)O[C@H]1C[C@@H](C)C=C2C=C[C@H](C)[C@H](CC[C@@H]3C[C@@H](O)CC(=O)O3)[C@H]21`: the AC50 was 16.9 µM (active).
As for `O=C(O)c1cccc(Oc2ccccc2)c1`, the AC50 was 50 µM (active).
In the case of `CCCCCCCCCCCCc1ccccc1`, the result was inactive.
For `CCn1nc(Cc2ccccc2)cc1C1CCN(C[C@H]2C[C@H](N(C)[C@@H](C(=O)O)C(C)C)C[C@@H]2c2cccc(F)c2)CC1`, the result was inactive.
In the case of `NC(=O)NO`, the outcome was inactive.
As for `CCCCCCCCCCCCCCCO`, the molecule was called inactive.
Still for that read-out and setting: next, `CCNc1ccccc1`: “inactive”.
